Experimental data reported in PubChem BioAssay AID602393 (Broad Institute, 2012).
The campaign covered roughly 350,000 compounds. About 7,000 (2%) were called active. The entries come from a sample that favours actives as a whole. Values without a mark were called inactive. Rule as the data show it: active = activation above about 40%; inconclusive = no clear call, values can overlap the other calls; inactive = below that.

Assay: raisers of Bmi1 knock-in reporter signal – mouse ES cells, Bmi1 luciferase knock-in, single point, esBAF inhibitor project, primary screen (AID 602393);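 also: 0% = median of the plate's neutral control wells and 100% = double that signal; a rise in the Bmi1 reporter signal indicates esBAF inhibition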
Conditions: 24 h, at 12.5 µM, active compounds read high, 100% = twice the neutral-well signal

| Structure (SMILES) | reporter increase |
| --- | --- |
| COc1cc(NC(=O)CN(C)S(=O)(=O)c2ccc3nc(C)sc3c2)cc(OC)c1 | -1.66% |
| COc1cccc(C(=O)OCC(=O)c2[nH]c(C)c(C(C)=O)c2C)c1 | 8.69% |
| Cc1nn(CC(=O)NCC2CCCO2)c(=O)c2cc3ccccc3n12 (stereo not given) | -0.752% |
| CCC(CC)c1nnc(NC(=O)C2=COCCO2)s1 | 53.6% (active) |
| Cc1ccn2c(=O)nc(SCC(=O)NCc3ccc(F)cc3)nc2c1 | -3.54% |
| COc1ccc(S(=O)(=O)Nc2ccc3c(c2)C(=O)N([C@@H](C)CO)C[C@@H](C)[C@H](CN(C)C(=O)Nc2ccc(C(F)(F)F)cc2)OCCCC[C@@H](C)O3)cc1 | 7.49% |
| Cc1ccccc1C(=O)Nc1ccccc1NC(=O)c1ccccc1C | -2.73% |
| CC1CCc2c(sc3nc4n(c(=O)c23)CCS4)C1 (stereo not given) | 46.4% (active) |
| CCC(=O)Nc1ccc2c(c1)OC[C@H](C)N(Cc1ccccc1OC)C[C@@H](C)[C@@H](OC)CN(C)C2=O | 4.11% |
| Cc1ccc(Nc2nc(C)cc(C)c2C(N)=O)cc1 | -0.241% |
| O=C(c1ccco1)N1CCN(c2cccc(Cl)c2)CC1 | 45.4% (active) |
| COc1ccc(-c2cn3ccc(C)cc3n2)cc1 | -61.7% |
| CC(=O)N1[C@@H]2Cn3c(ccc(C4=CCCC4)c3=O)[C@H]1[C@@H](C(=O)NC1CCC1)[C@@H]2CO | 1.06% |
| CN(C)c1ccc(/C=C2\NC(=S)N(Cc3ccccc3)C2=O)cc1 | 42.2% (active) |
| COc1ccc2c(c1)CCc1c(C(=O)N3CCc4ccccc4C3)noc1-2 | 26.1% |
| O=C(c1cccc(F)c1)N1CC[C@@H]2[C@@H](CO)Nc3ccc(C#Cc4cccc(F)c4)cc3[C@@H]21 | 2.36% |
| COc1cccc(CNC(=O)C[C@@H]2CC[C@@H]3[C@H](COc4ccc(NC(C)=O)cc4C(=O)N3C)O2)c1 | -1.5% |
| CCC(C(=O)OC)n1cnc2c(oc3ccccc32)c1=O (stereo not given) | 2.51% |
| CCOc1cc(/C=C2\SC(N3CCCCC3)=NC2=O)ccc1O | 30.3% |
| O=C(C[C@@H]1C[C@@H]2c3cc(NC(=O)C4CCC4)ccc3O[C@@H]2[C@@H](CO)O1)NCCN1CCCCC1 | 1.69% |
